# Source: PubChem BioAssay (NCATS)
# Values joined by “and” are separate entries in the source; they are usually repeats but may differ in a detail not shown here. Identical values can stand only once. Results filed as inconclusive are left out. Entries that show only a call come without a potency. More than one record can exist for a structure, and the calls need not agree. Active and inactive are the calls of the source. Unless noted, calls come from the whole dose curve; as a rule, active = well fitted curve in the direction sought with a large enough effect; inconclusive = small, poorly fitted or top-dose-only effect, or another doubt; inactive = no such curve, though single readings can be large; an effect the other way counts as inactive or inconclusive.
# What was measured:
# [1] = target: Peroxisome proliferator-activated receptor gamma (Homo sapiens) (UniProt P37231); assay: qHTS assay for small molecule antagonists of peroxisome proliferator-activated receptor gamma signaling (AID 588537; active = well fitted inhibition curve with a large enough effect in the signal ratio, with a control signal flat, not every such curve was filed as active; the % refers to the signal ratio; note: potency is the fitted concentration of half-maximal effect)
# Peroxisome proliferator-activated receptor gamma (Homo sapiens), sequence (P37231 whole entry, looked up): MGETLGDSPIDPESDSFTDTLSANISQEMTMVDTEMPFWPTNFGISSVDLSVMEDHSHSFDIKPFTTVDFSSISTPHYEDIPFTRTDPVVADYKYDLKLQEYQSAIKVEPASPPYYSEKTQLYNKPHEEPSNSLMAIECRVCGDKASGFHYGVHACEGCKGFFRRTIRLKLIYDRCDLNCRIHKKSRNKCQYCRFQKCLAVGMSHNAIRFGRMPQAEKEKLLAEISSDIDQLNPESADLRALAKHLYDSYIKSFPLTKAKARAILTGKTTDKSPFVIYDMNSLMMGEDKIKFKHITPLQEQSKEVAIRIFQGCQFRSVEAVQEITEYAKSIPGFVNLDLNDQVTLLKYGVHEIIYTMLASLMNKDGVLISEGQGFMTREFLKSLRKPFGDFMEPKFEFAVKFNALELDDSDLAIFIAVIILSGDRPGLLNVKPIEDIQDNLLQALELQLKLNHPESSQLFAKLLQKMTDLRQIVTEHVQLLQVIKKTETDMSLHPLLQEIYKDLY
# Outline: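 Cell-based beta-lactamase assay; GW9662 served as the antagonist control. Stimulation used rosiglitazone, final 50 nM, 16 h, 37 C.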
# [2] = target: Thyroid hormone receptor beta (Homo sapiens) (UniProt P10828); assay: qHTS assay for small molecule agonists of thyroid hormone receptor beta signaling (AID 588545; calls by dose curve)
# Thyroid hormone receptor beta (Homo sapiens), sequence (P10828 whole entry, looked up): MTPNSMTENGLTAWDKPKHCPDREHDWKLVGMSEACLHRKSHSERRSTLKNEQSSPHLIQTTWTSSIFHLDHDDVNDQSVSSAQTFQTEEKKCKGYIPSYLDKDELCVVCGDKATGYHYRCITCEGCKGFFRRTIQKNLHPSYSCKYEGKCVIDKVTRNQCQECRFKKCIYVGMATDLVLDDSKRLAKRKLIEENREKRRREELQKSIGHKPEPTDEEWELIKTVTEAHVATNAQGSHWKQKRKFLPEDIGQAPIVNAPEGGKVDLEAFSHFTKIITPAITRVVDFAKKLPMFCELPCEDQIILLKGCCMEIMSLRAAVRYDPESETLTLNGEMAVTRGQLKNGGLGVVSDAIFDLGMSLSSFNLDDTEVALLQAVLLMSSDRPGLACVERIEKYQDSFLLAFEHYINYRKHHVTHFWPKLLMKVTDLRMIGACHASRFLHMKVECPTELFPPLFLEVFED
# Outline: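 Agonist-mode beta-lactamase reporter assay, HEK 293 cells, 2% charcoal/dextran FBS; cells plated 4 hrs, compound 18 hrs at 37 C, CCF4 2 hrs RT. Normalized to 10 nM T3 (100%) and DMSO (0%); Hill fit gives EC50, efficacy.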
# [3] = target: Voltage-gated inwardly rectifying potassium channel KCNH2 (Homo sapiens) (UniProt Q12809); assay: qHTS Assay for Small Molecule Inhibitors of the Human hERG Channel Activity (AID 588834);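 note: lower thallium flux fluorescence means stronger hERG block; nearly all actives have a fitted effect of over 50% in size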; note: potency is the fitted concentration of half-maximal effect
# Voltage-gated inwardly rectifying potassium channel KCNH2 (Homo sapiens), sequence (Q12809 whole entry, looked up): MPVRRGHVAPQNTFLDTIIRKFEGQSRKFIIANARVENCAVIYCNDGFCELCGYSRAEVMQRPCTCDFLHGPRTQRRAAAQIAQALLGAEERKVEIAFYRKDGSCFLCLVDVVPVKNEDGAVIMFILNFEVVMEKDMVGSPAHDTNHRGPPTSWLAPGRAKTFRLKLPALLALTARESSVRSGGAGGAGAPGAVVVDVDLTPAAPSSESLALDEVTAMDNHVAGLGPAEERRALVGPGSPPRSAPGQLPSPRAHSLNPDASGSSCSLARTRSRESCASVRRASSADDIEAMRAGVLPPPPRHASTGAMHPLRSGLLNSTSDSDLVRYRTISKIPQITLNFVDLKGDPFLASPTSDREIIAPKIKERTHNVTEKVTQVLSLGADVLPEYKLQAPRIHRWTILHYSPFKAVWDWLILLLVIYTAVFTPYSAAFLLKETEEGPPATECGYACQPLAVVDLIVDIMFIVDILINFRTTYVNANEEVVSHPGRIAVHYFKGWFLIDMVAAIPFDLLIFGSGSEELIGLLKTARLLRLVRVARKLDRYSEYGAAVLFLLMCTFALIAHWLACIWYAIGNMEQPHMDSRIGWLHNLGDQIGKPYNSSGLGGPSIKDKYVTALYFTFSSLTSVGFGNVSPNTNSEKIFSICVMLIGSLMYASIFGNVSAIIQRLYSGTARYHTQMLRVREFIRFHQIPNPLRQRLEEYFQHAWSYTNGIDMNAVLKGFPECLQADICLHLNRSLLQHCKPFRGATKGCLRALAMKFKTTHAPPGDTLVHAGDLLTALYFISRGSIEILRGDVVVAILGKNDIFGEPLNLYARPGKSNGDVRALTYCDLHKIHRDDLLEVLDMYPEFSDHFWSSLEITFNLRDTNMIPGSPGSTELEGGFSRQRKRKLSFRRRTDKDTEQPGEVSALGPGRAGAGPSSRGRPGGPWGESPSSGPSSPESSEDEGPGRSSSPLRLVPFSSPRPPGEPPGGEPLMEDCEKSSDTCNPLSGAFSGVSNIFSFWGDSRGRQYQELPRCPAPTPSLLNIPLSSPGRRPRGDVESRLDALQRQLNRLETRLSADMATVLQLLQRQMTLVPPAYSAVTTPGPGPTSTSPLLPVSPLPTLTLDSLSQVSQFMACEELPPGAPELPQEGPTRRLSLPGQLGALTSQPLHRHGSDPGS
# Outline: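 Cells were infected with hERG-BacMam virus for 4 hrs at room temperature, grown overnight, then seeded at 2000/well. After dye loading and roughly 10 min compound treatment, thallium influx was triggered and fluorescence recorded.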
# [4] = target: Luciferin 4-monooxygenase (Photinus pyralis) (UniProt P08659); assay: Biochemical firefly luciferase enzyme assay for NPC (AID 624030);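 note: purified P. pyralis luciferase at 10 nM with luciferin and ATP substrate; series mostly up to about 59 µM; nearly all actives have a fitted effect of over 70% in size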
# Luciferin 4-monooxygenase (Photinus pyralis), sequence (P08659 whole entry, looked up): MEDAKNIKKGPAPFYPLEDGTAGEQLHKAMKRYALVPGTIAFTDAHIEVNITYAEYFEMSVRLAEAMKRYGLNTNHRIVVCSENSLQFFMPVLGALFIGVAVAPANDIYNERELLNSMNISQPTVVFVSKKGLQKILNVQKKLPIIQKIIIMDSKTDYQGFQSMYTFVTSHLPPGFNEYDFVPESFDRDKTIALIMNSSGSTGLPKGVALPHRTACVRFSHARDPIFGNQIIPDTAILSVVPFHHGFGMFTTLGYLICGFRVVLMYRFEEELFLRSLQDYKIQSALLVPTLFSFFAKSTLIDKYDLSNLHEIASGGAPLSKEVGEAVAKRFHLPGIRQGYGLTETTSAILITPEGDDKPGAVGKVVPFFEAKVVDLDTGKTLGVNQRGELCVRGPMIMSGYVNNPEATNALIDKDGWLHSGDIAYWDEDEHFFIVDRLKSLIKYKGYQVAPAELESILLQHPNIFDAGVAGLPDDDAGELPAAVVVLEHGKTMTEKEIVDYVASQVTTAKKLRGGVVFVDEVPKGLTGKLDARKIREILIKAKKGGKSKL
# Outline: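 Direct inhibition of firefly luciferase enzyme (10 nM final, 50 mM Tris Acetate) assessed by luminescence within 5 minutes. Percent activity scaled between DMSO and PTC124 positive control, with concentration-effect curves classified by fit quality and response.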
# [5] = S16 Schwann cell viability assay (CellTiter-Glo assay) (AID 624031);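 note: native untransfected S16 rat Schwann cells; cellular ATP luminescence as a viability measure; series mostly up to about 58 µM; nearly all actives have a fitted effect of over 70% in size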
# Outline: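 Concentration-effect curves come from CellTiter-Glo luminescence of S16 rat Schwann cells after 24 h compound exposure. Each reading was normalized to DMSO wells (0%) and wells without cells, and curves were ranked by r2 and response magnitude.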
# [6] = S16 Schwann cell PMP22 intronic element firefly luciferase assay (AID 624032); note: nearly all actives have a fitted effect of over 30% in size; note: potency is the fitted concentration of half-maximal effect
# Outline: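 Luciferase reporter of PMP22 intronic-element expression in stably transfected S16 rat Schwann cells, read by ONE-Glo luminescence after 24 h compound exposure at 37 C. Activity scaled between DMSO (0%) and positive-control PTC124; concentration-effect curves quality-classified.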
# [7] = qHTS assay for small molecule agonists of retinoid X receptor alpha signaling (AID 588544); settings: HEK293T RXRa-UAS-bla, beta-lactamase reporter, 18 h; 530 nm emission
# [8] = qHTS assay for small molecule antagonists of retinoid X receptor alpha signaling (AID 588546; active = well fitted inhibition curve with a large enough effect in the signal ratio, with a control signal flat, not every such curve was filed as active; the % refers to the signal ratio;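 note: cells stimulated with 9-cis-retinoic acid as agonist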); settings: HEK293T RXRa-UAS-bla, beta-lactamase ratio, antagonist mode; measured here: W530 green channel, cytotoxicity proxy
# Outline: (§1)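 Beta-lactamase reporter inhibition, read as CCF4 fluorescence ratio (ex 405, em 460/530 nm) after 2 h at RT. HEK293T UAS-bla cells, 2500/well, were stimulated with 9-cis-RA at 500 or 100 nM final alongside test compound for 18 h at 37 C.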
# [9] = target: Retinoic acid receptor RXR-alpha (Homo sapiens) (UniProt P19793); assay: as above; settings: HEK293T RXRa-UAS-bla, beta-lactamase ratio, antagonist mode
# Retinoic acid receptor RXR-alpha (Homo sapiens), sequence (P19793 whole entry, looked up): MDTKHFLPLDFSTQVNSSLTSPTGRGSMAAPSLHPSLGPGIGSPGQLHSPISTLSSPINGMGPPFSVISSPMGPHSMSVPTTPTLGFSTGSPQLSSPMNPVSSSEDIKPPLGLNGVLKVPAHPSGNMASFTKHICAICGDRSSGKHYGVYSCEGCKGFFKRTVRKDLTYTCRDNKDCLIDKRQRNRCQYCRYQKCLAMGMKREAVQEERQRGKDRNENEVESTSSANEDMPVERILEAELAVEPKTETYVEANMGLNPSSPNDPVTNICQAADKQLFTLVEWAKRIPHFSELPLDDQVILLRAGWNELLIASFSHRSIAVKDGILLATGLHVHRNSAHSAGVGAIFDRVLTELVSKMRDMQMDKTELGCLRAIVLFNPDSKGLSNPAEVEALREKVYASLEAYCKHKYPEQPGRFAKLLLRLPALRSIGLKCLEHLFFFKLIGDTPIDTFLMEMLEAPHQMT
# Outline: as §1
# [10] = target: Thyroid hormone receptor beta (Homo sapiens) (UniProt P10828); assay: qHTS assay for small molecule antagonists of thyroid hormone receptor beta signaling (AID 588547; active = well fitted inhibition curve with a large enough effect in the signal ratio, with a control signal flat, not every such curve was filed as active; the % refers to the signal ratio;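 note: cells stimulated with 0.4 nM T3 agonist during compound exposure; series mostly up to about 77 µM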); settings: TR-UAS-bla HEK293, beta-lactamase ratio, antagonist mode, 18 h
# Outline: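 Inhibition of T3-driven (0.4nM final) beta-lactamase reporter activity was measured over 0.59 nM to 92 uM compound after 18 h at 37 C. The cells were GripTite HEK293 TR-UAS-bla in charcoal/dextran-stripped serum, with CCF4 ratio read-out and IC50 from Hill fits.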
structure (smiles),measurement,setting,value
COCC(C)N(C(=O)CCl)c1c(C)csc1C (stereo not drawn),Potency,[1],39.8 µM (active)
same,outcome,[2],inactive
same,Potency,[3],inactive
same,Potency,[4],inactive
same,Potency,[5],inactive
same,Potency,[6],inactive
CCOP(=O)(OCC)O/C(=C/Cl)c1ccc(Cl)cc1Cl,max response,[7],10.8%
same,outcome,[2],inactive
same,max response,[8],4.06% and 8.46%
same,max response,[9],-33.2% (inactive) and -25.5% (inactive)
same,activity change % (negative = inhibition),[10],-5.99% (inactive)
same,Potency,[3],inactive
same,Potency,[4],inactive
same,Potency,[5],inactive
same,Potency,[6],inactive
COc1ccc2c(c1OC)C(=O)OC2C1c2cc3c(cc2CCN1C)OCO3 (stereo not drawn),Potency,[1],inactive
same,max response,[7],0.13%
same,outcome,[2],inactive
same,max response,[8],-2.26%
same,max response,[9],20.7% (inactive)
same,activity change % (negative = inhibition),[10],-14.3% (inactive)
same,Potency,[3],15.8 µM (active) and inactive
CC(C)(C)c1cc(O)ccc1O,Potency,[1],inactive and 44.7 µM (active)
same,max response,[7],23.9% and 27.4%
same,outcome,[2],inactive
same,max response,[8],10.2% and -11%
same,max response,[9],0.473% (inactive) and -17.4% (inactive)
same,Potency,[3],inactive
same,Potency,[4],inactive
same,Potency,[5],inactive
same,Potency,[6],7.21 µM (active) and 28.7 µM (active)
C[C@]12CCC(=O)C[C@@H]1CC[C@@H]1[C@@H]2CC[C@]2(C)[C@@H](O)CC[C@@H]12,max response,[7],21%
same,outcome,[2],inactive
same,max response,[8],16.7%
same,max response,[9],-6.47% (inactive)
same,activity change % (negative = inhibition),[10],2.39% (inactive)
same,Potency,[3],inactive
same,Potency,[4],inactive
same,Potency,[5],inactive
[O]=[Cr](=[O])([OH])[O][Cr](=[O])(=[O])[OH],outcome,[2],inactive
same,activity change % (negative = inhibition),[10],-20.9% (inactive)
same,Potency,[4],inactive
O=C1C2CC=CCC2C(=O)N1SC(Cl)(Cl)Cl (stereo not drawn),outcome,[2],inactive
O=[N+]([O-])c1ccc(F)c([N+](=O)[O-])c1,activity change % (negative = inhibition),[10],5.42% (inactive)
same,Potency,[4],inactive
same,Potency,[6],inactive
C[CH2][Hg][S]c1ccccc1C(=O)O,Potency,[6],0.721 µM (active)
COc1ccc(OC)c(C(O)C(C)N)c1 (stereo not drawn),Potency,[3],inactive
same,Potency,[4],inactive
same,Potency,[5],inactive
same,Potency,[6],inactive
[Cl][Pt][Cl],Potency,[4],inactive
CCOc1ccc2c3c1O[C@H]1[C@@H](O)C=C[C@H]4[C@@H](C2)N(C)CC[C@@]341,Potency,[3],inactive
same,Potency,[4],inactive
same,Potency,[5],inactive
same,Potency,[6],16.1 µM (active)
CCCC(=O)OC(C(Cl)(Cl)Cl)P(=O)(OC)OC (stereo not drawn),Potency,[3],inactive
same,Potency,[4],inactive
same,Potency,[5],inactive
same,Potency,[6],inactive
CNC(C)C(O)c1ccc(O)cc1 (stereo not drawn),Potency,[3],inactive
same,Potency,[4],inactive
same,Potency,[5],inactive
same,Potency,[6],2.28 µM (active)
CCC(N)Cc1c[nH]c2ccccc12 (stereo not drawn),Potency,[3],inactive
same,Potency,[4],inactive
same,Potency,[5],inactive
same,Potency,[6],inactive
CC(C)(O)C1C2OC(=O)C1C1(O)CC3OC34C(=O)OC2C14C (stereo not drawn),Potency,[3],inactive
same,Potency,[4],inactive
same,Potency,[5],inactive
same,Potency,[6],inactive
O=C1CC[C@@]2(O)C3Cc4ccc(O)c5c4C2(CCN3CC2CC2)[C@H]1O5 (stereo partly drawn),Potency,[3],11.2 µM (active)
same,Potency,[4],inactive
same,Potency,[5],inactive
same,Potency,[6],inactive
CCC1(c2ccccc2)C(=O)NC(=O)N(C)C1=O (stereo not drawn),Potency,[3],inactive
same,Potency,[4],inactive
same,Potency,[5],inactive
same,Potency,[6],inactive
c1ccc2cc(CC3=NCCN3)ccc2c1,Potency,[4],inactive
same,Potency,[5],inactive
same,Potency,[6],inactive
